Sm TGR inh: qHTS Assay for the Inhibitors of Schistosoma Mansoni Peroxiredoxins; purified TGR, DTNB reduction, TNB absorbance 405 nm; Potency, µM (highest dose often 114 µM), without a hit: at the top dose activity change, negative = inhibition, most hits filed as inhibitors; actives 3% (n = 360,000); note: % is set by controls: 0 for no effect and ±100 for the full control effect; nearly all actives have a fitted effect of over 60% in size
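TGR 20 nM + NADPH 100 uM (dispensed conc.), cpd preinc 15 min RT; start with NADPH (500 uM addition) then DTNB (15 mM addition). Kinetic TNB absorbance, 405 nm filter. Four-parameter Hill fit across titration.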
RE007 growth inh: qHTS Assay for Inhibitors of the HIV-1 protein Vpr | S. pombe RE007 Vpr strain, BacTiter-Glo ATP luminescence, 24 h | Potency, µM (top dose mostly 92.2 µM), without a hit: top-dose activity change, negative = less growth, actives largely listed as inhibitors | actives 0.21% (n = 360,000) | AID 651644, 2012; active = well fitted falling curve with a large enough effect; inconclusive = small, poorly fitted or top-dose-only effect; inactive = no such curve, though single readings can be large or run the other way; note: % is set by controls: 0 for no effect and ±100 for the full control effect; nearly all actives have a fitted effect of over 50% in size
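Fission yeast RE007 carrying one integrated HIV-1 vpr copy, seeded at OD 0.01 in PMG+AL medium with 23 nL pinned compound. Grown 24 h at 30 degrees; viability read by BacTiter-Glo luminescence after 5 min.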
SARS PLP yeast: qHTS of Yeast-based Assay for SARS-CoV PLP; S. cerevisiae expressing SARS-CoV PLpro, growth rescue; Potency, µM (titrated, usually from 32.9 µM), inactives show at the top dose activity, positive = growth rescue, hits mostly activators; actives 0.19% (n = 330,000); AID 485353, 2010; calls by dose curve; note: 0% is about no effect; nearly all actives have a fitted effect of over 55% in size
Tb PYK inh: qHTS of Trypanosoma Brucei Inhibitors | pyruvate kinase (Trypanosoma brucei), Q57TT1 | TbPYK enzyme, Kinase-Glo Plus ATP luminescence, 45 min | Potency, µM (highest dose often 76.8 µM), for the others: at the highest dose activity, negative = inhibition, actives largely listed as inhibitors | actives 0.12% (n = 410,000); note: % is set by controls: 0 for no effect and ±100 for the full control effect; nearly all actives have a fitted effect of over 50% in size
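ADP (130 uM final) triggers the TbPYK reaction after compound addition; incubation is 45 min at room temperature. Kinase-Glo Plus is then added and luminescence imaged. Normalized data are fitted to concentration-effect curves.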
LmPK inhibitor: qHTS Assay for Inhibitors of Leishmania Mexicana Pyruvate Kinase (LmPK); actives 0.37% (n = 290,000); AID 1721, 2009; Q27686; Potency, µM (doses to about 57.5 µM), for inactives: top-dose activity change, negative = inhibition, usual class: inhibitors; purified LmPK, Kinase-Glo ATP luminescence, 1 h; note: % is set by controls: 0 for no effect and ±100 for the full control effect
Target sequence (Q27686 whole entry, looked up): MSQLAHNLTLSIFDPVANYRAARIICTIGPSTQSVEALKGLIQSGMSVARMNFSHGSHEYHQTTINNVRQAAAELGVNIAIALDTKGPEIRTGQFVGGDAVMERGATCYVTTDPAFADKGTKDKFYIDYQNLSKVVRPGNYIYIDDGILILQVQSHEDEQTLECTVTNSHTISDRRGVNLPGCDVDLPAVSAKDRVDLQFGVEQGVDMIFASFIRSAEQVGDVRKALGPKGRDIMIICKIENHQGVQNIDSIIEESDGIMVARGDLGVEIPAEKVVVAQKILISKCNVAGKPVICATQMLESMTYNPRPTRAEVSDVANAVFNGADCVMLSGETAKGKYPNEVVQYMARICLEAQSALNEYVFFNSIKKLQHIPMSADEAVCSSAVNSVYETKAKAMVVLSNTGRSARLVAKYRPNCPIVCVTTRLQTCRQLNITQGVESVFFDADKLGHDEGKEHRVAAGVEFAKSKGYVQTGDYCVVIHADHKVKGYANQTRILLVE
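Purified LmPK (0.1 nM) with 0.5 mM PEP and 0.1 mM ADP in imidazole buffer pH 7.2 with MgCl2/KCl, 1 h at room temperature. ATP formed was read by luciferase luminescence and normalized to no-enzyme and uninhibited controls.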
NS1 function inh: qHTS Assay for Inhibitors of Influenza NS1 Protein Function; Potency, µM (doses to about 46.1 µM), inactives show at the highest dose activity, positive = more growth; actives 0.4% (n = 270,000); calls by dose curve; note: actives are rising curves; nearly all actives have a fitted effect of over 50% in size
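A cell-based growth assay was used: compounds that relieve NS1-induced slow growth of budding yeast raise OD600. Assay medium was yeast nitrogen base with ammonium sulphate and -URA supplement, pH 6.0, with 2% galactose.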
* = called active by the depositor; ? = inconclusive; / = not tested or not shown; [ ] = another dose, or the depositor's remark. Compounds with a hit are over-represented: about 3.3% of the library has one in this group of screens. Unless noted, calls come from the whole dose curve; as a rule, active = well fitted curve in the direction sought with a large enough effect; inconclusive = small, poorly fitted or top-dose-only effect, or another doubt; inactive = no such curve, though single readings can be large; an effect the other way counts as inactive or inconclusive. Potency is the fitted concentration of half-maximal effect.

SMILES	Sm TGR inh	RE007 growth inh	SARS PLP yeast	Tb PYK inh	LmPK inhibitor	NS1 function inh
COC(=O)c1ccccc1-n1c(CCC(=O)O)ccc1-c1ccccc1	44.7µM*	0.2%	-2.8%	-4.8%	1.6%	7.4%
Cc1ccc(-c2cc(C(=O)Nc3ccccc3C)c3ccccc3n2)o1	10µM*	-16.6%	-71.2%	-18.6%	-9.0%	-21.5%
COC(=O)c1sccc1S(=O)(=O)N(CC(=O)NCc1ccccc1)c1ccc(C)cc1	-13.2%	/	/	1.3%	/	/
COCCCn1c(SCC(=O)Nc2ccccc2OC)nc2c(sc3ccccc32)c1=O	4.7%	/	/	-2.5%	/	/
CCN(C(=O)C1CCCN(S(=O)(=O)c2c(C)noc2/C=C/N(C)C)C1)c1cccc(C)c1 (stereo not drawn)	-4.3%	/	/	-1.4%	/	/
CN1CC(C(=O)O)Cc2c1ccc1ccccc21 (stereo not drawn)	20µM*	-8.8%	-1.4%	2.2%	-1.0%	4.4%
CCOc1ccc(NC(=O)C(c2ccccn2)N(C(=O)CCl)c2ccc(OCC)cc2)cc1 (stereo not drawn)	44.7µM*	-5.4%	13.9%	-16.6%	-5.3%	22.6%
O=C1CC(c2ccco2)=Nc2ccccc2N1	44.7µM*	7.6%	6.8%	-19.4%	-5.7%	0.8%
Clc1ccc(-c2cn3c(n2)-c2ccccc2C3)cc1Cl	-0.6%	2.0%	-51.5%	-1.9%	25.1µM*	-16.3%
COc1ccc(CCNC(=O)c2noc(C)c2[N+](=O)[O-])cc1OC	35.5µM*	4.1%	1.1%	-2.2%	6.0%	4.2%
CC(=O)c1ccc(NC(=O)CN2CCN(c3ccccc3)CC2)cc1	-14.3%	-9.6%	-4.0%	3.0%	2.6%	-16.7%
CC1CC(C)CN(C(=O)/C=C/c2ccc([N+](=O)[O-])s2)C1 (stereo not drawn)	12.6µM*	1.7%	-5.4%	0.1%	3.5%	/
O=C1CC(SCc2nc3ccccc3[nH]2)C(=O)N1c1ccc(F)c(Cl)c1 (stereo not drawn)	39.8µM*	-5.0%[3.69 µM]	-49.3%	/	4.8%	-27.5%
O=C(O)CCc1ccc(-c2ccccc2)n1NC(=O)c1cccs1	50.1µM*	31.5%	1.6%	-7.5%	8.9%	3.0%
C#CCOCCOCCOCCNc1nc(N2CCN(C(=O)[C@H](CCCCN)n3cc(CCCC)nn3)CC2)nc(N2CCN(C(=O)[C@H](Cc3ccc(O)cc3)n3cc(CCO)nn3)CC2)n1	35.5µM*	7.3%	24.9%	-2.1%	-0.3%	25.8%
CCCNC(=S)Nc1ccc2nc(-c3ccccn3)c(-c3ccccn3)nc2c1	12.6µM*	19.9%	9.2%	4.1%	4.5%	2.6%
Cc1ccc2c3c(cccc13)-c1ccccc1C2=O	7.6%	-0.2%	-24.9%	0.8%	-1.7%	-7.2%
Cc1cccc(C)c1NC(=O)CSc1ncc2c(n1)-c1ccc(Cl)cc1N(Cc1ccccc1)S2(=O)=O	5.3%	/	/	6.8%	/	/
O=C(N/N=C/c1ccc(F)cc1)c1ccccc1	2.0%	-8.4%	-3.7%	-10.1%	-18.4%	/
CCOc1ccccc1NC(=O)COC(=O)COc1c(Cl)cc(Cl)c2ccc(C)nc12	/	-3.3%	/	5.1%	/	/
COc1ccc(C)cc1N(C)C(=O)c1sc2nc3n(c(=O)c2c1C)CCCCC3	22.4µM*	/	/	-2.2%	/	/
CN(C(=O)CO)c1c(I)c(C(=O)NCC(O)CO)c(I)c(C(=O)NCC(O)CO)c1I (stereo not drawn)	/	/	/	9.8%	/	/
COc1cc(CN2CCCC(C(=O)c3ccc4c5c(cccc35)CC4)C2)cc(OC)c1O (stereo not drawn)	14.1µM*	-12.2%	-0.4%	-17.6%	0.3%	2.1%
CSc1nc(SCCO)c2sc3nc(-c4ccco4)c4c(c3c2n1)CC(C)(C)OC4	2.51µM*	-23.6%	7.4%	13.0%	-1.4%	0.9%
Cc1ccc(C)c(/C(O)=C2/C(=O)C(=O)N(CCN3CCOCC3)C2c2ccc(C)o2)c1 (stereo not drawn)	?	-12.4%	1.6%	-5.9%	5.7%	-7.4%
SMILES	Sm TGR inh	RE007 growth inh	SARS PLP yeast	Tb PYK inh	LmPK inhibitor	NS1 function inh
O=C(CCl)N(c1ccc(Cl)cc1)c1c[nH]c2ccccc12	0.708µM*	11.8%	-25.8%	3.0%	1.4%	-9.0%
COc1ccc(CCNC(=O)/C=C/c2ccco2)cc1OC	11.2µM*	-14.5%	7.1%	?	-2.8%	7.3%
Cc1ccc(S(=O)(=O)CCC(=O)Nc2sccc2C#N)cc1	44.7µM*	2.4%	0.9%	-1.1%	/	/
CN(C)c1ccc(/C=N/NC(=O)C(O)(c2ccccc2)c2ccccc2)o1	10µM*	2.7%	-2.4%	?	1.7%	-6.2%
CCOc1ccc(OCC)c(NC(=O)Cn2ncc3c4ccccc4n(Cc4ccccc4)c3c2=O)c1	-4.6%	/	/	-0.9%	/	/
COc1ccc(CC(=O)N2CCc3cc(OC)c(OC)cc3C2COc2cc(C)cc(C)c2)cc1OC (stereo not drawn)	-2.2%	/	/	-1.5%	/	/
CC(C)(Oc1ccc(Cl)cc1)C(=O)NCc1ccncc1	0.9%	-16.8%	1.2%	-5.6%	-1.9%	-13.3%
Cc1ccccc1NC(=S)NC(=O)/C=C/c1ccco1	6.31µM*	-17.0%	4.6%	-14.4%	12.6%	26.8%
CCOc1ccc(OCC)c(NC(=O)C2CCCN(S(=O)(=O)c3cc(Br)cc4c3N(C(=O)CC)CC4)C2)c1 (stereo not drawn)	4.9%	/	/	4.5%	/	/
N#Cc1nc(/C=C/c2ccc(F)cc2)oc1N1CCCCCC1	0.4%	/	/	-0.3%	/	/
CCOc1ccc(NC(=O)Cn2c(=O)cc(C)c3c(C)nn(-c4cccc(Cl)c4C)c32)cc1	2.0%	/	/	6.1%	/	/
C=CCSc1nnc2c(n1)OC(c1ccco1)Nc1ccccc1-2 (stereo not drawn)	-32.8%	4.0%	-3.0%	3.1%	-3.2%	-7.3%
CCSc1nnc(NC(=O)C(C(F)(F)F)C(F)(F)F)s1	39.8µM*	1.0%	-8.8%	2.3%	1.3%	-2.6%
O=C1NC(=O)N(c2ccccc2)C1=O	-8.3%	3.5%	-3.1%	1.3%	-1.1%	6.6%
O=C(O)c1ccc(N2C(=O)/C(=C/c3ccc(-c4ccc([N+](=O)[O-])cc4)o3)C=C2c2ccccc2)cc1	44.7µM*	8.2%	0.1%	-21.9%	?	/
Cc1ccc(-c2nnc(Nc3ccccc3)o2)cc1	-31.8%	?	-6.2%	-14.0%	14.1µM*	-46.0%
COc1ccc(N2CCN(CCCNC(=O)c3cnn(-c4ccc(F)cc4)c3-n3cccc3)CC2)cc1	0.3%	/	/	-9.4%	/	/
Cc1cccc(CSc2ncc(Cl)c(C(=O)Nc3sc4c(c3C(N)=O)CCCC4)n2)c1	2.7%	/	/	1.4%	/	/
Cc1ccc(CCNC(=O)CS(=O)Cc2nc(-c3cccs3)oc2C)cc1 (stereo not drawn)	8.91µM*	-11.5%	-5.1%	-6.1%	5.1%	0.2%
O=C(NC(=S)NCc1ccccc1)c1cccs1	79.4µM*	-28.2%	?	-8.4%	-1.0%	6.4%
